Results as given in the supplement of paper PMC13380429.

System: Vero E6 infected with SARS-CoV-2
Assay: inhibition of SARS-CoV-2 cytopathic effect; higher = more antiviral protection, active = above 15
Conditions: 48 h

Measured: inhibition of SARS-CoV-2 cytopathic effect

O=C(O)c1cn(C2CC2)c2cc(N3CCNCC3)c(F)cc2c1=O [ciprofloxacin]
inactive: 1 nM -2.01% | 8.33 nM -1.59% | 100 nM 0.61% | 833.33 nM -0.98% | 10000 nM -2.99%

Oc1nc(-c2ccc(C(F)(F)F)cc2)nc2c1CSCC2
inactive: 1 nM 4.88% | 8.33 nM 2.98% | 100 nM 3.97% | 833.33 nM 2.58% | 10000 nM 0.15%

CS(=O)(=O)n1cc2c(n1)CN([C@H]1CO[C@H](c3cc(F)ccc3F)[C@@H](N)C1)C2 [omarigliptin]
inactive: 1 nM -0.75% | 8.33 nM 1.81% | 100 nM 0.23% | 833.33 nM 1.96% | 10000 nM 0.42%

Cc1cc(NC(=O)Nc2ccc(F)c(F)c2)n(-c2ccccc2)n1
inactive: 1 nM -0.5% | 8.33 nM -1.46% | 100 nM 0.29% | 833.33 nM -0.03% | 10000 nM 0.43%

CCC(=N\O)/C(C)=C/c1ccc(F)cc1
inactive: 1 nM -0.84% | 8.33 nM -0.21% | 100 nM 0.55% | 833.33 nM -0.42% | 10000 nM -0.21%

O=C1c2c(O)cc(O)cc2O[C@H](c2ccc(O)c(O)c2)[C@H]1O [taxifolin]
inactive: 1 nM 0.69% | 8.33 nM 1.31% | 100 nM 0.66% | 833.33 nM 0.83% | 10000 nM 2.25%

COc1cccc(OC)c1-c1ccc(C[C@H](NC(=O)c2c(Cl)cccc2Cl)C(=O)O)cc1
inactive: 1 nM 0.68% | 8.33 nM 2% | 100 nM 0.48% | 833.33 nM 1.89% | 10000 nM 1.23%

O=C(O)c1ccccc1Nc1cc(Cl)ccc1C(=O)O [lobenzarit]
inactive: 1 nM 0.49% | 8.33 nM -0.08% | 100 nM 0.37% | 833.33 nM 2.27% | 10000 nM -3.63%

CCN(CC)C(=S)S [ditiocarb-sodium-trihydrate]
active: 10000 nM 23.6%
inactive: 1 nM 0.85% | 8.33 nM -0.21% | 100 nM 0.86% | 833.33 nM -0.23%

CC(=O)O[C@H]1Cc2ccccc2N(C(N)=O)c2ccccc21 [eslicarbazepine-acetate]
inactive: 1 nM 3.04% | 8.33 nM -0.54% | 100 nM 1.48% | 833.33 nM 0.03% | 10000 nM 1.45%

CO/N=C1\CN(c2nc3c(cc2F)c(=O)c(C(=O)O)cn3C2CC2)CC1CN (stereo not given) [gemifloxacin]
inactive: 1 nM -4.74% | 8.33 nM -3.09% | 100 nM 0.76% | 833.33 nM 1.02% | 10000 nM 5.76%

CCOC(=O)[C@@H](N)Cc1ccc(O)c(O)c1 [etilevodopa]
inactive: 1 nM 3.02% | 8.33 nM 1.51% | 100 nM 2.32% | 833.33 nM 0.72% | 10000 nM 0.9%

COc1ccc([C@@H]2CC(=O)c3c(O)cc(O[C@@H]4O[C@H](CO[C@@H]5O[C@@H](C)[C@H](O)[C@@H](O)[C@H]5O)[C@@H](O)[C@H](O)[C@H]4O)cc3O2)cc1O [hesperidin]
inactive: 1 nM 1.23% | 8.33 nM 2.76% | 100 nM 0.86% | 833.33 nM 0.15% | 10000 nM 1.25%

O/N=C/c1ccc(-c2ccc(O)c(F)c2)c(Cl)c1O
inactive: 1 nM -3.41% | 8.33 nM -2.33% | 100 nM -2.06% | 833.33 nM -0.62% | 10000 nM -12.8%

Cc1ccc(CC2(O)CCN(CCOc3ccc(O)cc3)CC2)cc1
inactive: 1 nM -5.34% | 8.33 nM 1.47% | 100 nM 3.16% | 833.33 nM -0.31% | 10000 nM 1.64%

C[C@H]1O[C@@H](O[C@H]2CC[C@@]3(C)[C@H](CC[C@@H]4[C@@H]3C[C@@H](O)[C@]3(C)[C@@H](C5=CC(=O)OC5)CC[C@]43O)C2)C[C@H](O)[C@@H]1O[C@H]1C[C@H](O)[C@H](O[C@H]2C[C@H](O)[C@H](O[C@@H]3O[C@H](CO)[C@@H](O)[C@H](O)[C@H]3O)[C@@H](C)O2)[C@@H](C)O1 [deslanoside]
inactive: 1 nM -1.34% | 8.33 nM -4.74% | 100 nM -14.1% | 833.33 nM -18.9% | 10000 nM -20.6%

COc1cccc2c1c(O)c(C(=O)N(C)c1ccc(C(F)(F)F)cc1)c(=O)n2C [tasquinimod]
inactive: 1 nM 1.2% | 8.33 nM 3.29% | 100 nM 1.4% | 833.33 nM 1.35% | 10000 nM 1.05%

CCc1nn(CCO)c(CC)c1Oc1cc(C#N)cc(C#N)c1 [lersivirine]
inactive: 1 nM 2.25% | 8.33 nM 2.52% | 100 nM 2.57% | 833.33 nM 0.87% | 10000 nM 2.19%

N[C@@H](CS(=O)O)C(=O)O [L-cysteinesulfinic-acid]
inactive: 1 nM 0.48% | 8.33 nM 0.74% | 100 nM 1.16% | 833.33 nM -1.19% | 10000 nM 2.03%

CNC(=O)c1ccccc1Nc1cc(Nc2ccc(N3CCOCC3)cc2OC)ncc1C(F)(F)F
inactive: 1 nM 0.1% | 8.33 nM -1.1% | 100 nM -2.99% | 833.33 nM -4.38% | 10000 nM -3.64%

O=C1NC(=O)c2cc(Nc3ccc(F)cc3)c(Nc3ccc(F)cc3)cc21
inactive: 1 nM 1.21% | 8.33 nM -0.56% | 100 nM -1.81% | 833.33 nM 0.4% | 10000 nM 10.3%

c1ccc2nc(C3=NCCN3)ccc2c1
inactive: 1 nM -1% | 8.33 nM 0.61% | 100 nM 2.25% | 833.33 nM 3.75% | 10000 nM 2.01%

CC[C@H]1[C@@H]2C[C@H]3[C@@H]4N(C)c5ccccc5[C@]45C[C@@H]([C@@H]2[C@H]5O)N3[C@@H]1O [ajmaline]
inactive: 1 nM -1.1% | 8.33 nM -2.42% | 100 nM 0.36% | 833.33 nM 0.5% | 10000 nM -1.16%

Clc1ccc(Nc2nnc(Cc3ccncc3)c3ccccc23)cc1 [vatalanib]
inactive: 1 nM 0.19% | 8.33 nM -1.32% | 100 nM 0.29% | 833.33 nM 3.79% | 10000 nM 1.06%

CC(C)[C@H]1[C@@H]2CC[C@@H](C2)[C@@H]1N
inactive: 1 nM 0.17% | 8.33 nM 2.01% | 100 nM 5.77% | 833.33 nM 6.62% | 10000 nM 4.27%

CC(C)(C)c1ccc(S(=O)(=O)NCc2ccc(C(=O)Nc3cccnc3)cc2)cc1
inactive: 1 nM 1.28% | 8.33 nM 0.01% | 100 nM -0.96% | 833.33 nM -2.95% | 10000 nM -10.9%

CC(C)=CCC/C(C)=C/CC/C(C)=C/C=C/C(C)=C/C(=O)O [peretinoin]
inactive: 1 nM 0.75% | 8.33 nM 0.23% | 100 nM -1.49% | 833.33 nM 0.48% | 10000 nM 0.08%

CC/C(=C(\c1ccc(O)cc1)c1ccc(OCCN(C)C)cc1)c1ccccc1 [afimoxifene]
inactive: 1 nM -2.83% | 8.33 nM 1.16% | 100 nM 3.76% | 833.33 nM -0.54%
active: 10000 nM 40%

CC1=C(/C=C/C(C)=C/C=C/C(C)=C/C=C/C=C(C)/C=C/C=C(C)/C=C/C2=C(C)CCCC2(C)C)C(C)(C)CCC1 [beta-carotene]
inactive: 1 nM -0.41% | 8.33 nM 1.55% | 100 nM 1.56% | 833.33 nM 1.85% | 10000 nM -0.57%

O=C(Cn1ccnc1[N+](=O)[O-])NCc1ccccc1 [benznidazole]
inactive: 1 nM -0.15% | 8.33 nM -0.69% | 100 nM -2.08% | 833.33 nM -0.42% | 10000 nM 0.58%

COc1ccc(C(=O)N2CCCC2=O)cc1 [aniracetam]
inactive: 1 nM 0.63% | 8.33 nM 0.43% | 100 nM 0.75% | 833.33 nM 0.1% | 10000 nM 0.6%

Cc1cc(C)c(Nc2ccnc(Nc3ccc(C#N)cc3)n2)c(C)c1 [dapivirine]
inactive: 1 nM -0.02% | 8.33 nM -0.53% | 100 nM 0.06% | 833.33 nM 2.16% | 10000 nM -8.23%

CC(C)OC(=O)N1CCC(Oc2ncnc3c2cnn3-c2ccc(S(C)(=O)=O)cc2F)CC1
inactive: 1 nM -4.65% | 8.33 nM -1.23% | 100 nM 2.78% | 833.33 nM -0.97% | 10000 nM -1.25%

CCOc1ccc(-c2nc(-c3cccc4c3CCC4NCCO)no2)cc1OCC (stereo not given)
inactive: 1 nM -0.52% | 8.33 nM 0.67% | 100 nM 1.13% | 833.33 nM 0.77% | 10000 nM 5.33%

S=C=Nc1ccc(N=C=S)cc1 [bitoscanate]
inactive: 1 nM -1.75% | 8.33 nM 0.45% | 100 nM -0.83% | 833.33 nM 0.38% | 10000 nM -2.58%

CC[C@@H]1Cn2c(c3nc(-c4ccccc4)nc-3n(C)c2=O)N1
inactive: 1 nM -0.6% | 8.33 nM -0.25% | 100 nM -1.09% | 833.33 nM 0.66% | 10000 nM 1.21%

CN(CC(=O)O)C(=N)N [creatine]
inactive: 1 nM -2.18% | 8.33 nM 1.25% | 100 nM -2.37% | 833.33 nM -1.57% | 10000 nM -4.4%

CCC(C)SSc1ncc[nH]1 (stereo not given)
inactive: 1 nM -1.26% | 8.33 nM -14.1% | 100 nM 1.61% | 833.33 nM 2.44% | 10000 nM -1.36%

CC1(C)CC(=O)c2c(C(F)(F)F)nn(-c3ccc(C(N)=O)c(N[C@H]4CC[C@H](O)CC4)c3)c2C1
inactive: 1 nM 1.9% | 8.33 nM 1.97% | 100 nM -3.3% | 833.33 nM -1.33% | 10000 nM -0.66%

COc1ccc([C@@H]2CC(=O)c3c(O)cc(O[C@@H]4O[C@H](CO)[C@@H](O)[C@H](O)[C@H]4O[C@@H]4O[C@@H](C)[C@H](O)[C@@H](O)[C@H]4O)cc3O2)cc1O [neohesperidin]
inactive: 1 nM -2.2% | 8.33 nM 0.62% | 100 nM 2.24% | 833.33 nM -0.64% | 10000 nM -3.03%
